Molecules are shown by their SMILES. Activity calls are given as the source filed them.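 The calls were made as follows: active = relative FRET score above 0.01, or acceptor fluorescence over 30% below the sample-well median; inactive = the rest.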

Sequence of Protein Rev (Human immunodeficiency virus type 1 group M subtype B (isolate WMJ22)) (P05866 whole entry, looked up): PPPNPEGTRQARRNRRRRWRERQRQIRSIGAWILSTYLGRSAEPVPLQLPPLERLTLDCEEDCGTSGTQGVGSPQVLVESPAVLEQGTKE

This assay has as its target Protein Rev (Human immunodeficiency virus type 1 group M subtype B (isolate WMJ22)) (UniProt P05866). The experiment in a line: disruptors of Rev peptide-RRE RNA complex – biochemical, FRET, acceptor and relative FRET calls, confirmation (AID 837).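 Also: relative FRET combines rise in Cy5 acceptor with fall in fluorescein donor.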 To be noted: Fl-Rev peptide / Cy5-RRE RNA FRET, 1536-well; at 8 µM.
In the case of `N=c1n(CCO)c2ccccc2n1Cc1ccccc1Cl`, the outcome was inactive.

For the molecule `CCCCN1CCc2c1nc1ccc(Br)cc1c2N`, the result was inactive.

`c1ccc(COc2ccc(OCCCN3CCCCC3)cc2)cc1`: the result was inactive. For `CNCCCOc1ccc(C(C)(C)c2ccccc2)cc1`, the outcome was active. In the case of `CC(C)CN=c1cc(-c2ccccc2)oc2ccc(Cl)cc12`, the call was active. As for `CN(C)CC(O)COc1ccc(-c2ccc(C#N)cc2)cc1` (centres undefined), the result was active. For the molecule `Cc1ccc(C)n1-c1sccc1C(=O)O`, the call was inactive. As to `C=CCn1cc(-c2ccccc2)cc(C#N)c1=O`, the molecule was classed as inactive.

Turning to `CCCCCCCCNc1ncnc2ccccc12`, the molecule was called inactive. The value for `Nc1nc(CN2CCCCCC2)nc(Nc2ccc(F)cc2)n1` was “inactive”; that for `CC12Cc3ccc4ccccc4c3C=C1C[N+](C)(C)C2` (centres undefined) was “inactive”. The value for `C/C=C/c1ccc(OCCCNC2CCCC2)c(OC)c1` was “inactive”; that for `CN(C)CC(O)COc1ccc(C(C)(C)c2ccc(OCC(O)CN(C)C)cc2)cc1` (centres undefined) was “inactive”. For `CCCCOC(=O)Cn1c(=N)n(CCN(CC)CC)c2ccccc21`, the call was inactive. The entry for `CCOc1ccc(C(O)Cn2c(=N)n(CCN3CCCCC3)c3ccccc32)cc1` (centres undefined) is “inactive”; for `COC(=O)c1scc(C)c1N/N=C(\C)c1ccc(F)cc1F` it is “inactive”; for `N#Cc1c(NCCN)nc(-c2ccco2)c2c1CCCC2` it is “inactive”. Regarding `O=C(N/N=C/c1ccc(F)cc1)c1cc(-c2ccco2)nc2ccccc12`, the outcome is “active; quenches the donor”. As for `COC(CNc1cc(=O)oc2ccccc12)OC`, the outcome was inactive.

Source of the values: PubChem BioAssay AID837 (The Scripps Research Institute Molecular Screening Center, 2007).
